Hits are enriched below; roughly 1.2% of the tested compounds scored in any of these assays.
RGS7-Gao: modulates binding of RGS7 to human Galphao; actives 0.35% (n = 220,000); Multiplexed bead flow cytometry; actives lie on both sides; P09471; binding response (% of control), % at 10 µM; in the data active = binding response below about 49% or above about 150%; inconclusive = no clear call, values can overlap the other calls; inactive = in between;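 also: fluorescent Galphao held in activated GDP-AlF4 state binding bead-coupled RGS7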
Target sequence (P09471 whole entry, looked up): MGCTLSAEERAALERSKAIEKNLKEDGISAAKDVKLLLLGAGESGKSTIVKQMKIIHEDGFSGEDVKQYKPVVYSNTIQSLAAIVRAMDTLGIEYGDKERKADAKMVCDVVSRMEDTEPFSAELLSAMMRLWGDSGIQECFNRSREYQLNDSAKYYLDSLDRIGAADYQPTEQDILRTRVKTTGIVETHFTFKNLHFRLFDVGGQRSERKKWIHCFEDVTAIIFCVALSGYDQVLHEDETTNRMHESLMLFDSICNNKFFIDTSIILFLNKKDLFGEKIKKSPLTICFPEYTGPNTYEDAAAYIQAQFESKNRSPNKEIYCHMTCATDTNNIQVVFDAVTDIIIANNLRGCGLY
Avidin fluor: avidin bead compound fluorescence profile; fluorescence (KMESF) at 10 µM; Avidin beads, compound fluorescence 488/530 nm, flow cytometry; stronger effect = higher value; actives 0.38% (n = 220,000); in the data active = fluorescence above about 47
RGS16-Gao: modulates binding between human RGS16 and Galphao; bead-based flow cytometry RGS16-Galphao binding, fluorescence; actives lie on both sides; binding response (% of control), % at 10 µM; actives 0.38% (n = 220,000);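 also: Galphao activated by GDP with aluminum fluoride before binding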
GSH fluor: compound fluoresces at 488/530 nm on GSH beads; fluorescence (KMESF) at 10 µM; GSH beads flow cytometry, compound fluorescence 488/530 nm; stronger effect = higher value; AID 1776; actives 0.25% (n = 190,000); in the data active = fluorescence above about 89;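 also: glutathione beads carrying GST-tagged Bcl family fusion proteins plus one bare bead set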
RGS8-Gao: modulates binding of RGS8 to human Galphao; response (percent of control binding), % at 10 µM; multiplexed bead flow cytometry; actives lie on both sides; P09471; actives 0.34% (n = 220,000); in the data active = response below about 60% or above about 140%; inactive = in between;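 also: Galphao activated as the GDP aluminium fluoride complex binding bead-coupled RGS8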
RGS4-Gao reg: human RGS4-Galphao interaction regulation | P09471 | Multiplexed bead flow cytometry, RGS4-Galphao binding; actives lie on both sides | AID 1415 | binding response (% of control), % at 10 µM | actives 0.33% (n = 220,000); in the data active = binding response below about 49% or above about 150%; inactive = in between;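 also: fluorescent Galphao activated with aluminum fluoride binding bead-coupled RGS4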
RGS-Gao: regulators of human RGS4-Galphao interaction. actives 99% (n = 1,600). shares compounds with RGS16-Gao. RGS4–Galpha-o binding response, % at 10 µM. multiplexed bead flow cytometry, RGS–Galpha-o binding;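 also: fluorescently labeled Galpha-o bound to GDP with aluminium fluoride binding biotinylated RGS beads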
Avidin counter: counter-screen: compounds disrupting biotin binding to avidin beads | shares compounds with RGS16-Gao | streptavidin beads, fluorescein-biotin binding, flow cytometry | inhibition, % at 10 µM | 1,700 tested, under 10 active;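 active = inhibition above 50%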;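 also: median green fluorescence of gated singlet beads compared with DMSO control wells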
RGS8-Gao confirm: confirmation of regulators of human RGS8-Galphao interaction; binding response (% of control), % at 10 µM; shares compounds with RGS16-Gao; AID 1836; bead-based flow cytometry RGS8-Galphao binding, fluorescence; actives lie on both sides; actives 3% (n = 1,700); in the data active = binding response below about 72% or above about 130%; inactive = in between;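 also: Galphao activated as GDP AlF4 complex before binding bead RGS8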
RGS7-Gao single: RGS7-Galphao interaction regulation, single point confirmation. response (percent of control binding), % at 10 µM. shares compounds with RGS16-Gao. bead-based flow cytometry RGS7-Galphao binding; actives lie on both sides. actives 7.8% (n = 1,700); in the data active = response below about 75% or above about 130%; inactive = in between;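 also: fluorescent Galphao activated with GDP and aluminum fluoride binding bead-coupled RGS7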
RGS16-Gao single: RGS16-Galphao interaction regulation, single point confirmation | bead-based flow cytometry, RGS16-Galphao binding; actives lie on both sides | shares compounds with RGS16-Gao | actives 4% (n = 1,700) | AID 1838 | response (% of control binding), % at 10 µM; in the data active = response below about 74% or above about 130%; inactive = in between;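 also: Galphao activated as the GDP aluminium fluoride complex binding bead-coupled RGS16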
RGS4-Gao confirm: confirmation of regulators of human RGS4-Galphao interaction | shares compounds with RGS16-Gao | RGS4-Galphao binding, multiplexed bead flow cytometry; actives lie on both sides | binding response (% of control), % at 10 µM | actives 4% (n = 1,700); in the data active = binding response below about 74% or above about 130%; inactive = in between
RGS19-Gao single: confirmation of regulators of human RGS19-Galphao interaction; bead-based flow cytometry RGS19-Galphao binding; actives lie on both sides; response (percent of control binding), % at 10 µM; actives 5% (n = 1,700); shares compounds with RGS16-Gao; in the data active = response below about 50% or above about 160%; inactive = in between
Target sequence (P09471 whole entry, looked up): as above
Target sequence (P49795 whole entry, looked up): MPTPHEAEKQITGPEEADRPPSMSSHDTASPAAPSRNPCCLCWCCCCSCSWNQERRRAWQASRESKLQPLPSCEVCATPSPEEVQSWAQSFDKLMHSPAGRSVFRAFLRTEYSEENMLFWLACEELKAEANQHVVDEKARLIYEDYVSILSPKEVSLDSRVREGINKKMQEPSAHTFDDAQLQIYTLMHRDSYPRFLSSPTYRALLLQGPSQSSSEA
Large screens that a line does not name were inactive (follow-up assays come after a bar, where shown); [ ] = another dose, or the depositor's remark. Unless noted, no rule for the calls is given here.

CCCC(=O)NCCCCNC(=O)CCC	none
COc1ccc2c(=O)c3c(=O)n(Cc4ccco4)c(-c4ccc(C)cc4)nc3oc2c1	none
O=C(c1cc2c(s1)-c1ccccc1S(=O)(=O)C2)N1CCN(Cc2ccccc2)CC1	RGS7-Gao 276[activator], Avidin fluor 151 | RGS-Gao 132 | Avidin counter inactive | RGS8-Gao confirm inactive | RGS7-Gao single inactive | RGS16-Gao single inactive | RGS4-Gao confirm inactive | RGS19-Gao single inactive
CC(NC(=O)Cc1ccc(-c2ccccc2)cc1)c1ccccc1 (stereo unspecified)	RGS7-Gao 263.1[activator], Avidin fluor 358, RGS4-Gao reg 152.4[activator] | Avidin counter inactive | RGS8-Gao confirm inactive | RGS7-Gao single inactive | RGS16-Gao single inactive | RGS4-Gao confirm inactive | RGS19-Gao single inactive
Cc1ccccc1NC(=S)NCc1cccn1C	RGS16-Gao 178[activator] | RGS-Gao 97 | Avidin counter inactive | RGS8-Gao confirm inactive | RGS7-Gao single inactive | RGS16-Gao single inactive | RGS4-Gao confirm inactive | RGS19-Gao single inactive
COc1ccc(C(c2nnnn2C2CCCC2)N2CCC(C)CC2)c(OC)c1 (stereo unspecified)	RGS7-Gao 174[activator], RGS4-Gao reg 188[activator] (no result: Avidin fluor, RGS16-Gao, RGS8-Gao) | Avidin counter inactive | RGS8-Gao confirm inactive | RGS7-Gao single inactive | RGS16-Gao single inactive | RGS4-Gao confirm inactive | RGS19-Gao single inactive
Cc1cc(C(=O)CSc2nnc(-c3ccccc3)n2Cc2ccc3c(c2)OCO3)c(C)n1C	none
c1ccc(CCc2nc3ccccc3[nH]2)cc1	none
COC(=O)[C@@H]1CCCN1Cc1c(C(=O)N2CCCCC2)nc2c(C)cccn12	none
Cc1ccc(C)n1Cc1ccc(C(=O)O)cc1	RGS7-Gao 49 | RGS-Gao 89
N#CC1=C(N)Oc2c(ccc3cccnc23)C1c1ccccc1 (stereo unspecified)	RGS7-Gao inconclusive (no result: GSH fluor)
COc1ccc(N=C(C)C2=C(O)c3ccccc3C2=O)cc1	none
CCCCCC(=O)NC(=S)Nc1ccc(NC(=O)c2ccco2)cc1	RGS16-Gao 178.9[activator] | RGS-Gao 110.5 | Avidin counter inactive | RGS8-Gao confirm inactive | RGS7-Gao single inactive | RGS16-Gao single inactive | RGS4-Gao confirm inactive | RGS19-Gao single inactive
Cc1ccc(NC(=O)CO/N=C(\N)c2nonc2N)cc1C	RGS16-Gao 25 | RGS-Gao 92 | Avidin counter inactive | RGS8-Gao confirm inactive | RGS7-Gao single inactive | RGS16-Gao single inactive | RGS4-Gao confirm inactive | RGS19-Gao single inactive
O=C(Nc1ccc(Cl)c(C(F)(F)F)c1)C(=O)N1CCCCC1	none
CCCC(C)C(=O)Nc1ccc(S(=O)(=O)Nc2nccs2)cc1 (stereo unspecified)	none
COCCCN1C(=O)/C(=C/c2ccc(CNS(=O)(=O)c3ccccc3)o2)C(C(=O)OC)=C1C	RGS7-Gao inconclusive
COc1cccc(NC(=O)NC(C)C2CC3CCC2C3)c1 (stereo unspecified)	RGS7-Gao inconclusive
O=C(Oc1cccc2cccnc12)c1ccco1	none
COc1ccc(NC(=S)NCCc2ccc(F)cc2)c(OC)c1	RGS16-Gao 19 | RGS-Gao 88 | Avidin counter inactive | RGS8-Gao confirm inactive | RGS7-Gao single inactive | RGS16-Gao single inactive | RGS4-Gao confirm inactive | RGS19-Gao single inactive
O=S(=O)(NCCNS(=O)(=O)c1ccc(F)cc1)c1ccc(F)cc1	none
c1ccc2c(c1)OCCOCCOc1ccccc1OCCOCCO2	RGS7-Gao 191[activator], RGS8-Gao 145[activator], RGS4-Gao reg 187[activator] | Avidin counter inactive | RGS8-Gao confirm inactive | RGS7-Gao single inactive | RGS16-Gao single inactive | RGS4-Gao confirm inactive | RGS19-Gao single inactive
N#C/C(=C\c1ccc(Cl)cc1)c1nc2ncccc2[nH]1	RGS16-Gao -40 | RGS-Gao 89
Cc1cc(C(=O)CSc2nc3ccccc3c(=O)n2C)c(C)n1Cc1ccc2c(c1)OCO2	Avidin fluor 152, RGS16-Gao active[activator], RGS4-Gao reg active[activator] (no result: RGS8-Gao) | Avidin counter inactive | RGS8-Gao confirm inactive | RGS7-Gao single inactive | RGS16-Gao single inactive | RGS4-Gao confirm inactive | RGS19-Gao single inactive
Cc1ccc(Nc2c(-c3ccc(N(C)C)cc3)nc3ncccn23)cc1	RGS7-Gao inconclusive (no result: GSH fluor)
O=C(O)CCNS(=O)(=O)c1ccc2ccccc2c1	none
O=c1cc(COc2ccccc2[N+](=O)[O-])nc2sccn12	RGS7-Gao inconclusive (no result: GSH fluor)
Cc1nc2ccccc2nc1N/N=C/c1ccc(O)cc1	RGS7-Gao inconclusive (no result: GSH fluor)
O=C(C1CCCCC1)N1CCN=C1SCc1cccc([N+](=O)[O-])c1	none
Cc1ccc(NC(=S)N2CCN(C)CC2)c(C)c1	RGS16-Gao 186.1[activator] | RGS-Gao 106.7 | Avidin counter inactive | RGS8-Gao confirm inactive | RGS7-Gao single inactive | RGS16-Gao single inactive | RGS4-Gao confirm inactive | RGS19-Gao single inactive
